Experimental data taken from PubChem BioAssay (NCI).
The panel holds about 83,000 compounds, 20% with a hit somewhere; the sample as a whole holds those more often.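 For each line, cells grew in 96-well plates with the test compound present at a single concentration for 48 hours.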 Unmarked numbers belong to inactive results. Calls of active or inactive are those of the source. The calls were made as follows: active = growth percent below 10; inactive = the rest.

Columns and labels:
Assay in all cases: NCI-60 one-dose screen, 48 h (100 = growth as untreated, 0 = no growth, -100 = all killed)
Settings in all cases: 10 µM unless noted
[1] = test system: HCT-15 colon
[2] = test system: HT29 colon
[3] = test system: SNB-75 CNS
[4] = test system: SNB-19 CNS
[5] = test system: U251 CNS
[6] = test system: PC-3 prostate
[7] = test system: SK-MEL-5 melanoma
[8] = test system: UACC-62 melanoma
[9] = test system: LOX IMVI melanoma
[10] = test system: SK-MEL-28 melanoma
[11] = test system: EKVX NSCLC
[12] = test system: SN12C renal
[13] = test system: UO-31 renal
[14] = test system: TK-10 renal
[15] = test system: ACHN renal
[16] = test system: A498 renal
[17] = test system: CCRF-CEM leukemia
[18] = test system: MOLT-4 leukemia
[19] = test system: CAKI-1 renal

Row | Compound | growth [1] | growth [2] | growth [3] | growth [4] | growth [5] | growth [6] | growth [7] | growth [8] | growth [9] | growth [10] | growth [11] | growth [12] | growth [13] | growth [14] | growth [15] | growth [16] | growth [17] | growth [18] | growth [19]
1 | O=C(c1ccc(/C=C/c2n[nH]c3ccccc23)cc1)N1CCNCC1 | 40.3% | 13.5% | 0.841% (active) | 68.7% | 58.9% | 38.3% | 53.1% | 48.7% | 5.66% (active) | 46.2% | 71% | 22.5% | -7.82% (active) | 53% | 36.5% | 37.9% | 53.2% | 19.9% | 
2 | C[C@@H](Oc1cc(-n2cnc3ccc(CN4CCN(C)CC4)cc32)sc1C(N)=O)c1ccccc1C(F)(F)F | 6.53% (active) | 4.62% (active) | -5.55% (active) | 26.1% | 29.1% | 32.9% | 4.6% (active) | 51.1% | 4.53% (active) | 38% | 38.9% | 15.6% | 16.6% | 52.2% | 31.1% |  | 6.03% (active) | -7.58% (active) | 28.3%
3 | NC[C@@](O)(c1ccc(Cl)cc1)c1ccc(-c2cn[nH]c2)cc1 | 9.55% (active) | 1.46% (active) | -6.12% (active) | 30.6% | 19.1% | 40.1% | 39.3% | -2.01% (active) | 7.1% (active) | 3.21% (active) | 27.1% | 29.3% | -13.6% (active) | 5.87% (active) | 11.6% |  | 15.8% | 13.2% | 11.3%
4 | O=C(COc1cccc(/C=C2\Cc3ccc(Cl)cc3C2=O)c1)Nc1nccs1 | 91.9% | 102% | 76.6% | 85.9% | 96.7% | 88% | 93.1% | 84.2% | 78% | 124% | 98.1% | 89.3% | -68% (active) | 142% | 91.8% | 98.3% | 77.1% | 37.3% | 78.2%
5 | NC1(c2ccc(-c3nc4ccn5c(=O)[nH]nc5c4cc3-c3ccccc3)cc2)CCC1 | 15.2% | -7.85% (active) | -8.24% (active) | 18.1% | -3.88% (active) | 21.3% | -85.7% (active) | 47.5% | -57.6% (active) | -66.7% (active) | 40.6% | 50.9% | 28.6% | 44.3% | 36.2% | -62.8% (active) | 1.33% (active) | -13.2% (active) | 32.3%
6 | C=CC(=O)Nc1cccc(Nc2nc(Nc3ccc(N4CCN(C(C)=O)CC4)cc3OC)ncc2C(F)(F)F)c1 | 5% (active) | -7.05% (active) | 16.1% | 39.6% | 30.1% | 27.6% | 6.86% (active) | 11.1% | 6.36% (active) | 50.6% | 1.17% (active) | 20.7% | -18.3% (active) | -24.6% (active) | 5.26% (active) | -47.1% (active) | 19.2% | 12.6% | -13.1% (active)
7 | CCN1CCN(CCCN(C[C@H]2Cc3ccccc3CN2)[C@H]2CCCc3cccnc32)CC1 | 72.5% | 75.2% | 84.8% | 84.9% | 79.2% | 77.3% | 97.7% | 106% | 74.3% | 108% | 84% | 83.8% | 53.2% | 85.6% | 87.6% | 86.6% | 79.6% | 69.8% | 74.4%
8 | CC(C)=CCc1cc2c(cc1O)C1=C(C(=O)C3=C(NCCS3(=O)=O)C1=O)C(C=C(C)C)O2 (stereo not drawn) | 39.8% | 47.9% | 71.4% | 31.7% | 1.89% (active) | 16.4% | 5.34% (active) | 28.2% | 4.56% (active) | 24.3% | 48.6% | -43.3% (active) | 41.6% | 122% | 62.4% | 94.9% | 0.962% (active) | -22.3% (active) | 
9 | CC1(O)CCC(Nc2cc(-c3ccc(C(F)(F)F)cc3)c(C#N)c3nc4ccccc4n23)CC1 (stereo not drawn) | 58.6% | 60.7% | 41.4% | 70.3% | 67.9% | 35.5% | 5.75% (active) | 77.1% | 55% | 89.3% | 54.1% | 63.9% | 47.1% | 71.4% | 59.8% |  | 64.9% | 27.5% | 54.6%
10 | Cn1ncc(Cl)c1-c1cc(C(=O)N[C@H](CN)Cc2ccc(F)c(F)c2)oc1Cl | 6.57% (active) | -11.7% (active) | -86.4% (active) | 2.29% (active) | -86.5% (active) | -25% (active) | -96.2% (active) | -78.5% (active) | -88.8% (active) | -77.1% (active) | 6.1% (active) | 16.5% | -19.8% (active) | -91% (active) | 4.47% (active) |  | 3.82% (active) | -4.62% (active) | -34.2% (active)
11 | COc1ccc(F)c(F)c1C(=O)c1cnc(NC2CCN(S(C)(=O)=O)CC2)nc1N | 3.08% (active) | -25.5% (active) | -66.1% (active) | 12.6% | 0.678% (active) | 0.205% (active) | -42.1% (active) | -44.5% (active) | 6.39% (active) | -35.3% (active) | 2.22% (active) | 14.5% | -3.94% (active) | -7.34% (active) | 5.94% (active) |  | 7.13% (active) | 6.48% (active) | 13.1%
12 | Cc1c(Cn2c(C)nc3c(C(=O)O)cc(N4CCOCC4)cc32)cccc1C(F)(F)F | 44.5% | 69.5% | 61.3% | 118% | 104% | 68.2% | 104% | 65.5% | 101% | 80.9% | 101% | 95.7% | 47% | 84.1% | 77.1% | -17% (active) | 79.6% | 60.2% | 91.7%
13 | C1=C\COCc2cc(ccc2OCCN2CCCC2)Nc2nccc(n2)-c2cccc(c2)COC/1 | 1.31% (active) | -30.8% (active) | -95.8% (active) | 1.55% (active) | -22.6% (active) | 0.91% (active) | -96.5% (active) | -68.7% (active) | -70.2% (active) | -41.8% (active) | 0.564% (active) | -26.6% (active) | -29.2% (active) | 55.3% | 3.85% (active) |  | 4.28% (active) | -8.61% (active) | -44.8% (active)
14 | O=C(COc1ccc(/C=C2\Cc3ccc(Cl)cc3C2=O)cc1)Nc1nccs1 | 98.5% | 108% | 86.6% | 83.8% | 108% | 96% | 99.3% | 95.3% | 93% | 122% | 110% | 95.7% | 28.7% | 138% | 92.7% | 127% | 59.5% | 51.7% | 90.1%
15 | Cc1cc(C(=O)NOCCO)c(Nc2ccc(I)cc2F)n(C)c1=O | 67.5% | 7.17% (active) | 83.8% | 57.9% | 51.8% | 106% | 50.4% | -1.84% (active) | 26.3% | 1.47% (active) | 56.7% | 68.3% | 46.3% | 48% | 64.3% | -14% (active) | 85% | 83.7% | 40.6%
16 | COc1ccc(COc2cc3oc(=O)c4cc(C(C)O)ccc4c3cc2OC)cc1 (stereo not drawn) | 36.6% | 30.1% | 13.7% | 31.9% | 46.5% | 53% | 56.3% | 50.4% | 76.3% | 56.3% | 68.9% | 68.5% | 64.5% | 73.5% | 48.4% |  | 77.1% | 54.5% | 55.9%
17 | COc1cc2nccc(Oc3ccc(NC(=O)Nc4cc(C)on4)c(Cl)c3)c2cc1OC | 18.3% | -9.07% (active) | -6.16% (active) | 32.8% | 28.2% | 21.1% | -19.7% (active) | 11.5% | -2.96% (active) | 23.2% | 37.6% | 11.6% | -15.3% (active) | -15.8% (active) | 13.7% |  | 22.3% | 7.51% (active) | 2.09% (active)
